PubChem BioAssay AID1159580 (chemical genetic matrix, 2015)
Where “and” joins values, the source holds several entries; their conditions need not be identical. Identical values can stand only once. Hit rate of the full screen: of about 5,500 compounds, about 2,000 (36%) were called active. Inconclusive results (about 18%) are left out. No stated cut-off is given here; in the data, active means normalized growth mostly below about 0.91 (no sharp cut-off); inconclusive means no clear call, values can overlap the other calls; inactive means mostly above about 0.92. The list shows a part of the results.

Assay: chemical genetic growth profiling, strain panel (AID 1159580);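 further: tested at 20 µM; growth read once vehicle control cultures reached saturation at 30 °C; 1 = growth at the plate median or of vehicle wells; lower values mean less growth of the strain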
Details: S. cerevisiae deletion strains, growth OD

Measured: normalized growth

CCN1C[C@@]2(COC)C3[C@@H](OC)[C@H]4[C@@H]1[C@]3(C(OC)C[C@H]2O)C1C[C@@]2(O)[C@H](OC(=O)c3ccccc3)C1[C@]4(OC(C)=O)[C@@H](O)[C@@H]2OC (stereo partly drawn)
inactive: locus YAL021C, strain ccr4, active compounds read low 1.03 | locus YAL026C, strain drs2, active compounds read low 1.02 | locus YAL030W, strain snc1, active compounds read low 1 | locus YBL061C, strain skt5, active compounds read low 1 | locus YBR009C, strain hhf1, active compounds read low 1.06 | locus YBR021W, strain FUR4, active compounds read low 0.985 | locus YBR023C, strain chs3, active compounds read low 1.01 | locus YBR171W, strain sec66, active compounds read low 1.01 | locus YBR229C, strain ROT2, active compounds read low 1.02 | locus YBR231C, strain swc5, active compounds read low 0.995 | locus YBR279W, strain paf1, active compounds read low 1.02 | locus YCL011C, strain gbp2, active compounds read low 1.02 | locus YCL016C, strain dcc1, active compounds read low 0.999 | locus YCL029C, strain bik1, active compounds read low 1.03 | locus YCL061C, strain MRC1, active compounds read low 1 | locus YCL069W, strain vba3, active compounds read low 1 | locus YCR088W, strain abp1, active compounds read low 1 | locus YDL005C, strain med2, active compounds read low 1.01 | locus YDL035C, strain GPR1, active compounds read low 1.03 | locus YDL040C, strain nat1, active compounds read low 1 | locus YDL074C, strain BRE1, active compounds read low 1.03 | locus YDL101C, strain DUN1, active compounds read low 1.02 | locus YDL185W, strain tfp1, active compounds read low 1.04 | locus YDL192W, strain arf1, active compounds read low 1.03 | locus YDR001C, strain nth1, active compounds read low 1.01 | locus YDR069C, strain doa4, active compounds read low 0.985 | locus YDR101C, strain arx1, active compounds read low 1.03 | locus YDR137W, strain rgp1, active compounds read low 1.02 | locus YDR150W, strain NUM1, active compounds read low 1.02 | locus YDR159W, strain sac3, active compounds read low 0.978 | locus YDR162C, strain NBP2, active compounds read low 1.05 | locus YDR195W, strain ref2 0.97 | locus YDR297W, strain sur2, active compounds read low 1.04 | locus YDR318W, strain mcm21, active compounds read low 1.03 | locus YDR334W, strain swr1, active compounds read low 1.02 | locus YDR335W, strain msn5, active compounds read low 1.01 | locus YDR388W, active compounds read low 1.03 | locus YDR392W, strain spt3, active compounds read low 0.907 | locus YDR502C, strain sam2, active compounds read low 1.03 | locus YEL003W, strain gim4, active compounds read low 1.02 | locus YEL037C, strain rad23, active compounds read low 1.01 | locus YEL061C, strain CIN8 (second series), active compounds read low 1.01 | locus YEL061C, strain CIN8, active compounds read low 1.02 | locus YER015W, strain faa2, active compounds read low 1.01 | locus YER016W, strain bim1, active compounds read low 1 | locus YER110C, active compounds read low 1.04 | locus YER111C, strain swi4, active compounds read low 1.01 | locus YER155C, strain BEM2 (second series), active compounds read low 0.973 | locus YER155C, strain BEM2, active compounds read low 1 | locus YER167W, strain BCK2, active compounds read low 1.03 | locus YFR010W, strain ubp6, active compounds read low 1.01 | locus YGL078C, strain dbp3, active compounds read low 1.03 | locus YGL086W, strain mad1, active compounds read low 1.02 | locus YGL167C, strain pmr1, active compounds read low 0.998 | locus YGL173C, strain kem1, active compounds read low 1.02 | locus YGL227W, strain vid30, active compounds read low 1.01 | locus YGL240W, strain doc1, active compounds read low 0.987 | locus YGL248W, strain PDE1, active compounds read low 1.02 | locus YGL253W, strain hxk2, active compounds read low 1.01 | locus YGR135W, strain pre9, active compounds read low 1.03 | locus YGR252W, strain gcn5, active compounds read low 1.01 | locus YHR013C, strain ard1, active compounds read low 0.995 | locus YHR027C, strain rpn1, active compounds read low 1.01 | locus YHR030C, strain SLT2, active compounds read low 1.02 and 0.957 | locus YHR079C, strain IRE1 (second series), active compounds read low 1.03 | locus YHR079C, strain IRE1, active compounds read low 0.967 | locus YHR094C, strain hxt1, active compounds read low 1.03 | locus YHR129C, strain ARP1, active compounds read low 1.02 | locus YHR142W, strain chs7, active compounds read low 1.03 | locus YHR200W, strain rpn10, active compounds read low 1.04 | locus YIL066C, strain RNR3, active compounds read low 1.04 | locus YIL073C, strain SPO22, active compounds read low 1.13 | locus YIL125W, strain kgd1, active compounds read low 1.03 | locus YIR030C, strain dcg1, active compounds read low 1.03 | locus YJL092W, strain hpr5, active compounds read low 1 | locus YJL095W, strain BCK1 (second series), active compounds read low 1.02 | locus YJL095W, strain BCK1, active compounds read low 1.04 and 1 | locus YJL115W, strain asf1, active compounds read low 1.01 | locus YJL129C, strain trk1, active compounds read low 1.01 | locus YJL134W, strain LCB3, active compounds read low 1.01 | locus YJL154C, strain vps35, active compounds read low 1 | locus YJL164C, strain tpk1, active compounds read low 1.02 | locus YJL166W, strain qcr8, active compounds read low 0.989 | locus YJL168C, strain set2, active compounds read low 1.03 | locus YJL187C, strain SWE1 (second series), active compounds read low 1.04 | locus YJL187C, strain SWE1, active compounds read low 1.03 | locus YJR043C, strain POL32, active compounds read low 1.03 | locus YJR066W, strain TOR1, active compounds read low 0.975 | locus YKL009W, strain mrt4, active compounds read low 1.05 | locus YKL068W, active compounds read low 1.05 | locus YKL085W, strain MDH1 (second series), active compounds read low 1.03 | locus YKL085W, strain MDH1, active compounds read low 1.03 | locus YKL160W, strain elf1, active compounds read low 0.963 | locus YKR001C, strain vps1, active compounds read low 1.01 | locus YKR026C, strain gcn3, active compounds read low 1.01 | locus YKR091W, strain srl3, active compounds read low 1.01 | locus YLL001W, strain dnm1, active compounds read low 0.992 | locus YLL026W, active compounds read low 1 | locus YLL041C, strain sdh2, active compounds read low 1.01 | locus YLR027C, strain aat2, active compounds read low 1 | locus YLR039C, strain RIC1, active compounds read low 1.09 | locus YLR058C, strain SHM2, active compounds read low 1.03 | locus YLR102C, strain apc9, active compounds read low 1.03 | locus YLR113W, strain HOG1, active compounds read low 0.94 | locus YLR221C, strain rsa3, active compounds read low 0.999 | locus YLR258W, strain gsy2, active compounds read low 1.01 | locus YLR262C, strain YPT6 (second series), active compounds read low 0.994 | locus YLR262C, strain YPT6, active compounds read low 1.13 | locus YLR268W, strain sec22, active compounds read low 1.02 | locus YLR320W, strain mms22, active compounds read low 0.991 | locus YLR330W, strain CHS5, active compounds read low 1.02 | locus YLR342W, strain FKS1 (second series), active compounds read low 1.02 | locus YLR342W, strain FKS1, active compounds read low 1.01 | locus YLR357W, strain rsc2, active compounds read low 1.01 | locus YLR370C, strain arc18, active compounds read low 1.02 | locus YLR371W, strain rom2, active compounds read low 1.02 | locus YLR384C, strain iki3, active compounds read low 1.01 | locus YLR418C, strain cdc73, active compounds read low 1.04 | locus YML016C, strain PPZ1, active compounds read low 1.02 | locus YML032C, strain rad52, active compounds read low 1.02 | locus YML120C, strain ndi1, active compounds read low 1.01 | locus YML124C, strain tub3, active compounds read low 1.04 | locus YMR058W, strain fet3, active compounds read low 1.01 | locus YMR078C, strain ctf18, active compounds read low 1.06 | locus YMR125W, strain sto1, active compounds read low 0.973 | locus YMR129W, active compounds read low 1.01 | locus YMR205C, strain PFK2, active compounds read low 0.966 | locus YMR223W, strain ubp8, active compounds read low 1.02 | locus YMR231W, strain pep5, active compounds read low 1.01 | locus YMR307W, strain GAS1, active compounds read low 1.01 | locus YNL067W, strain RPL9B, active compounds read low 1.04 | locus YNL071W, strain lat1, active compounds read low 1 | locus YNL128W, strain TEP1, active compounds read low 1.02 | locus YNL183C, strain NPR1, active compounds read low 0.937 | locus YNL209W, strain ssb2, active compounds read low 1.01 | locus YNL233W, strain BNI4, active compounds read low 1.03 | locus YNL248C, strain rpa49, active compounds read low 0.953 | locus YNL250W, strain rad50, active compounds read low 1.04 | locus YNL271C, strain bni1, active compounds read low 1.04 | locus YNL298W, strain CLA4, active compounds read low 1.05 | locus YNL307C, strain MCK1, active compounds read low 1.05 | locus YNL322C, strain KRE1 (second series), active compounds read low 0.998 | locus YNR049C, strain mso1, active compounds read low 1.01 | locus YNR052C, strain pop2, active compounds read low 1.02 | locus YOL012C, strain htz1 1.37 | locus YOL147C, strain pex11, active compounds read low 1.02 | locus YOR001W, strain rrp6, active compounds read low 1 | locus YOR061W, strain CKA2, active compounds read low 1.02 | locus YOR069W, strain VPS5, active compounds read low 1.01 | locus YOR070C, strain gyp1, active compounds read low 1.01 | locus YOR080W, strain dia2, active compounds read low 0.998 | locus YOR083W, strain WHI5, active compounds read low 0.968 | locus YOR106W, strain vam3, active compounds read low 0.988 | locus YOR136W, strain idh2, active compounds read low 1.04 | locus YOR144C, strain elg1, active compounds read low 1.01 | locus YOR184W, strain ser1, active compounds read low 1.02 | locus YOR231W, strain MKK1, active compounds read low 0.966 | locus YOR265W, strain rbl2, active compounds read low 0.999 | locus YOR270C, strain vph1, active compounds read low 0.981 | locus YOR290C, strain snf2, active compounds read low 1 | locus YOR316C, strain cot1, active compounds read low 1.04 | locus YPL051W, strain arl3, active compounds read low 0.988 | locus YPL055C, strain LGE1, active compounds read low 1.05 | locus YPL078C, strain atp4, active compounds read low 0.958 | locus YPL106C, strain sse1, active compounds read low 1 | locus YPL240C, strain hsp82, active compounds read low 1.01 | locus YPL241C, strain CIN2, active compounds read low 1.02 | locus YPL256C, strain CLN2, active compounds read low 0.986 | locus YPR119W, strain clb2, active compounds read low 1.03 | locus YPR141C, strain kar3, active compounds read low 1.03 | locus YPR163C, strain tif3, active compounds read low 1.01 | locus YPR167C, strain met16, active compounds read low 1.04 | strain wtn01, active compounds read low 1.03
